Results filed as inconclusive are left out. Calls of active or inactive are those of the source. Unless noted, cut-off not given; nearly all actives show AC50 up to about 26 µM.
Columns and labels:
[1] = viability loss in pontine glioma line – cell-based, SU-DIPG-XVII, MIPE5.0, CellTiter-Glo, qHTS, dose response (AID 1347060); conditions: CellTiter-Glo ATP luminescence;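 on AC50: cells exposed to compound for 48 hours before viability readout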
[2] = viability loss in pontine glioma line – cell-based, SU-DIPG-XXV, MIPE5.0, CellTiter-Glo, qHTS, dose response (AID 1347065); conditions: CellTiter-Glo ATP luminescence;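 further: cells exposed to compound for 48 hours before ATP readout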
[3] = JHH-DIPG-1 glioma cell viability, MIPE5.0 library, CellTiter-Glo luminescence, qHTS (AID 1347067); conditions: JHH-DIPG-1 glioma viability, CellTiter-Glo ATP luminescence;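 further: cells exposed to compound for 48 hours before readout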
[4] = growth inhibition of DIPG cells – cell-based, MIPE5.0 library, qHTS (AID 1347068; cut-off not given, nearly all actives have IC50 up to about 30 µM;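 on IC50: cells exposed to compound for 48 hours before viability readout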); conditions: SU-DIPG-XXV viability
[5] = growth inhibition of DIPG cells – cell-based, MIPE4.0 library, CellTiter-Glo luminescence, qHTS (AID 1347066; cut-off not given, nearly all actives have AC50 up to about 30 µM;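 further: cells exposed to compound for 48 hours before readout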); conditions: SU-DIPG-VI viability, CellTiter-Glo ATP luminescence
[6] = compounds altering HSF1 focus formation in cells – imaging, Selleck Cancer Library (AID 1347162; in the data active means plate-normalised HSF1 focus index below about 0.46); conditions: human cells, HSF1 nuclear foci imaging, at 10 µM; SSMD: measured here: HSF1 foci SSMD mean; cell count: measured here: cell number; plate-normalised HSF1 focus index: stronger effect = lower value
[7] = drug combination growth inhibition, ovarian cancer – cell-based, oncology-focused library, rucaparib conditional, profiling panel (AID 1508598;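 active means normalized viability below 100% at a tested concentration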); conditions: patient-derived ovarian cancer cells, CellTiter-Glo viability, 144 h, stronger effect = lower value

## CCc1c(C(=O)NNC(=O)[C@@H](O)c2cc(F)cc(F)c2)ccc(O)c1C
[1]
  outcome: inactive
[2]
  outcome: inactive
[3]
  outcome: inactive

## Cc1nnc(C[C@@H]2C=C(c3ccc(Cl)cc3)c3ccccc3-n3c(C)nnc32)o1
[1]
  AC50: 26.3 µM (active)
[2]
  AC50: 14.8 µM (active)
[3]
  AC50: 18.6 µM (active)

## COc1cc(N2CCN(C)CC2)ccc1Nc1ncc2c(n1)N(C)c1ccccc1C(=O)N2C
[1]
  AC50: 18.6 µM (active)
[2]
  AC50: 18.6 µM (active)
[3]
  AC50: 14.8 µM (active)

## Cn1cc(C2=C(c3cn(C)c4cc([N+](=O)[O-])ccc34)C(=O)NC2=O)c2ccccc21
[1]
  AC50: 0.332 µM (active)
[2]
  AC50: 0.263 µM (active)
[3]
  AC50: 0.468 µM (active)
[4]
  IC50: 4.68 µM (active)

## CCN(CC)CCCC[C@H](NC(=O)[C@H](CC(C)C)NC(=O)[C@H](C)NC(=O)[C@H](Cc1ccccc1)NC(=O)c1ccc(C(C)(C)C)cc1)C(=O)N[C@@H](CO)C(=O)OC
[1]
  outcome: inactive
[2]
  outcome: inactive
[3]
  outcome: inactive
[4]
  outcome: inactive

## COc1ccc2[nH]c(C(=O)N3CCC(CC(C)(C)O)CC3)cc2c1
[1]
  outcome: inactive
[2]
  outcome: inactive
[3]
  outcome: inactive

## C[C@@H](Oc1cc(-n2cnc3ccc(CN4CCN(C)CC4)cc32)sc1C(N)=O)c1ccccc1C(F)(F)F
[1]
  AC50: 0.0525 µM (active)
[2]
  AC50: 0.0372 µM (active)
[5]
  AC50: 18.7 µM (active)
[6]
  SSMD: 1.17
  cell count: 6420
  plate-normalised HSF1 focus index: 1.06 (inactive)
[7]; at 0.000305 µM, OCI-C5x cells, with rucaparib 10 µM, 100% = cells with rucaparib alone
  viability: 99.2% (active)
[7]; at 0.000305 µM, OCI-C5x cells, without rucaparib
  viability: 88.3% (active)
[7]; at 0.000305 µM, OCI-P5x cells, with rucaparib 20 µM, 100% = cells with rucaparib alone
  viability: 87% (active)
[7]; at 0.000305 µM, OCI-P5x cells, without rucaparib
  viability: 33.3% (active)
[7]; at 0.00122 µM, OCI-C5x cells, with rucaparib 10 µM, 100% = cells with rucaparib alone
  viability: 92.1% (active)
[7]; at 0.00122 µM, OCI-C5x cells, without rucaparib
  viability: 72.7% (active)
[7]; at 0.00122 µM, OCI-P5x cells, with rucaparib 20 µM, 100% = cells with rucaparib alone
  viability: 73.8% (active)
[7]; at 0.00122 µM, OCI-P5x cells, without rucaparib
  viability: 22% (active)
[7]; at 0.00488 µM, OCI-C5x cells, with rucaparib 10 µM, 100% = cells with rucaparib alone
  viability: 76.5% (active)
[7]; at 0.00488 µM, OCI-C5x cells, without rucaparib
  viability: 44% (active)
[7]; at 0.00488 µM, OCI-P5x cells, with rucaparib 20 µM, 100% = cells with rucaparib alone
  viability: 73.2% (active)
[7]; at 0.00488 µM, OCI-P5x cells, without rucaparib
  viability: 18% (active)
[7]; at 0.0195 µM, OCI-C5x cells, with rucaparib 10 µM, 100% = cells with rucaparib alone
  viability: 46.7% (active)
[7]; at 0.0195 µM, OCI-C5x cells, without rucaparib
  viability: 33.6% (active)
[7]; at 0.0195 µM, OCI-P5x cells, with rucaparib 20 µM, 100% = cells with rucaparib alone
  viability: 62.1% (active)
[7]; at 0.0195 µM, OCI-P5x cells, without rucaparib
  viability: 13.6% (active)
[7]; at 0.0781 µM, OCI-C5x cells, with rucaparib 10 µM, 100% = cells with rucaparib alone
  viability: 41.7% (active)
[7]; at 0.0781 µM, OCI-C5x cells, without rucaparib
  viability: 30.9% (active)
[7]; at 0.0781 µM, OCI-P5x cells, with rucaparib 20 µM, 100% = cells with rucaparib alone
  viability: 62.6% (active)
[7]; at 0.0781 µM, OCI-P5x cells, without rucaparib
  viability: 15.3% (active)
[7]; at 0.313 µM, OCI-C5x cells, with rucaparib 10 µM, 100% = cells with rucaparib alone
  viability: 34.4% (active)
[7]; at 0.313 µM, OCI-C5x cells, without rucaparib
  viability: 22.2% (active)
[7]; at 0.313 µM, OCI-P5x cells, with rucaparib 20 µM, 100% = cells with rucaparib alone
  viability: 70.6% (active)
[7]; at 0.313 µM, OCI-P5x cells, without rucaparib
  viability: 13.4% (active)
[7]; at 1.25 µM, OCI-C5x cells, with rucaparib 10 µM, 100% = cells with rucaparib alone
  viability: 38.1% (active)
[7]; at 1.25 µM, OCI-C5x cells, without rucaparib
  viability: 28.8% (active)
[7]; at 1.25 µM, OCI-P5x cells, with rucaparib 20 µM, 100% = cells with rucaparib alone
  viability: 62.3% (active)
[7]; at 1.25 µM, OCI-P5x cells, without rucaparib
  viability: 15.1% (active)
[7]; at 5 µM, OCI-C5x cells, with rucaparib 10 µM, 100% = cells with rucaparib alone
  viability: 51.4% (active)
[7]; at 5 µM, OCI-C5x cells, without rucaparib
  viability: 3.97% (active)
[7]; at 5 µM, OCI-P5x cells, with rucaparib 20 µM, 100% = cells with rucaparib alone
  viability: 0.676% (active)
[7]; at 5 µM, OCI-P5x cells, without rucaparib
  viability: 11.4% (active)

## C[C@@H]1COCCN1c1cc(-c2ccnn2C)c2ccnc(-c3ccn[nH]3)c2n1
[1]
  AC50: 1.48 µM (active)
[2]
  AC50: 1.86 µM (active)
[3]
  AC50: 5.25 µM (active)

## O=C(O)c1cnn(-c2nc3cc(OC(F)(F)F)c(Cl)cc3[nH]2)c1
[1]
  outcome: inactive
[2]
  outcome: inactive
[3]
  outcome: inactive
[4]
  outcome: inactive

## Cn1cc(-c2c[nH]c3ncnc(N4CCOCC4)c23)cn1
[1]
  outcome: inactive
[2]
  outcome: inactive
[3]
  outcome: inactive
[4]
  outcome: inactive

## COc1cc2c(cc1OC)CN(CCc1ccc(-n3nnc(-c4cc(OC)c(OC)cc4NC(=O)c4cc(=O)c5ccccc5o4)n3)cc1)CC2
[1]
  outcome: inactive
[2]
  outcome: inactive
[3]
  outcome: inactive
[4]
  outcome: inactive

## O=C1OC2(CCC(C(=O)Nc3ccn(-c4ccccc4F)n3)CC2)c2cnccc21 (configuration not stated)
[1]
  outcome: inactive
[2]
  outcome: inactive
[3]
  outcome: inactive
[4]
  outcome: inactive

## Cn1nccc1Nc1nccc(-c2cc3c(s2)C(C)(C)N(CCN2CCOCC2)C3=O)n1
[1]
  AC50: 5.25 µM (active)
[2]
  AC50: 10.5 µM (active)
[3]
  AC50: 2.09 µM (active)
[4]
  outcome: inactive

## CCCCCCCCCCCCCCCCOCCCOP(=O)(O)COC(CO)Cn1ccc(N)nc1=O (configuration not stated)
[1]
  outcome: inactive
[2]
  outcome: inactive
[3]
  outcome: inactive
[4]
  outcome: inactive

## Cc1c(NC(=O)c2cc3c(s2)CCCC3)cccc1-c1cn(C)c(=O)c(Nc2ccc(C3C(=O)N(C)CCN3C)cc2)n1 (configuration not stated)
[1]
  AC50: 23.5 µM (active)
[2]
  AC50: 18.6 µM (active)
[3]
  AC50: 18.6 µM (active)

## CCC[C@H](N[C@H]1CCc2cc(F)cc(F)c2C1)C(=O)Nc1cn(C(C)(C)CNCC(C)(C)C)cn1
[1]
  AC50: 33.2 µM (active)
[2]
  AC50: 18.6 µM (active)
[3]
  AC50: 23.5 µM (active)

## Oc1ccc([C@@H]2Oc3ccc(O)cc3[C@@H]3CCC[C@@H]32)cc1
[1]
  AC50: 13.2 µM (active)
[2]
  AC50: 11.8 µM (active)
[5]
  outcome: inactive

## COc1ccc2[nH]c3c(c2c1)CCN[C@]31CS[C@@H]2c3c(OC(C)=O)c(C)c4c(c3[C@H](COC1=O)N1[C@@H]2[C@H]2c3c(cc(C)c(OC)c3O)C[C@@H]([C@@H]1O)N2C)OCO4
[1]
  AC50: 0.000959 µM (active)
[2]
  AC50: 0.0034 µM (active)
[3]
  AC50: 0.00135 µM (active)

## COc1ccc(C(=O)N2CCN(C(=O)/C=C/c3ccc(Br)cc3)CC2)cc1
[1]
  outcome: inactive
[2]
  outcome: inactive
[3]
  outcome: inactive
[4]
  outcome: inactive

## O=C(Nc1nnc(-c2ccco2)o1)c1cc(-c2ccccc2)nc2ccccc12
[1]
  AC50: 26.3 µM (active)
[2]
  AC50: 20.9 µM (active)
[5]
  AC50: 14.8 µM (active)
[4]
  outcome: inactive

## COc1ccc2c(c1)CC[C@@H](CN(C)CC(=O)O)[C@H]2c1ccccc1
[1]
  outcome: inactive
[2]
  outcome: inactive
[5]
  outcome: inactive
[3]
  outcome: inactive
[4]
  outcome: inactive

## C[C@@H](OC[C@@]1(c2ccccc2)CC[C@]2(CCC(=O)N2)CN1)c1cc(C(F)(F)F)cc(C(F)(F)F)c1
[1]
  AC50: 20.9 µM (active)
[2]
  AC50: 18.6 µM (active)
[3]
  AC50: 14.8 µM (active)
[4]
  IC50: 20.9 µM (active)

## FC(F)(F)c1ccc(CNc2ccc(Cc3c[nH]c4ncccc34)cn2)cc1
[1]
  AC50: 16.6 µM (active)
[2]
  AC50: 20.9 µM (active)
[3]
  AC50: 18.6 µM (active)
[4]
  outcome: inactive

## Cn1c(-c2ccccc2C(F)(F)F)nnc1C12CCC(c3noc(C4CC(F)(F)C4)n3)(CC1)CC2
[1]
  outcome: inactive
[2]
  outcome: inactive
[3]
  outcome: inactive
[4]
  outcome: inactive

## O=C1NC(=O)[C@@H](c2c[nH]c3ccccc23)[C@H]1c1cn2c3c(cccc13)CCC2
[1]
  AC50: 0.525 µM (active)
[2]
  AC50: 0.742 µM (active)
[3]
  AC50: 1.66 µM (active)

## Fc1ccc2[nH]ccc2c1-c1nc(N2CCOCC2)c2sc(CN3CCN(CC4CC4)CC3)cc2n1
[1]
  AC50: 20.9 µM (active)
[2]
  AC50: 23.5 µM (active)
[3]
  AC50: 23.5 µM (active)

## O=C([O-])C[O-].[Pt+2]
[1]
  outcome: inactive
[2]
  outcome: inactive
[3]
  outcome: inactive
[4]
  outcome: inactive
